This note sets out measurements from PubChem BioAssay AID652053 (Broad Institute, 2013).

Molecules are shown by their SMILES. Screen size: about 1,300 compounds; about 930 (72%) were called active.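 The calls were made as follows: active = fitted curve reaches 40% activation signal increase at or below the top valid tested concentration in every replicate test; inconclusive = replicate tests disagree in their calls; inactive = all replicate tests inactive, including effects opposite the expected signal rise.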 So high a share suggests a set chosen from earlier hits. Only a sample is shown. Where a call stands in place of a potency, no number is given. Potency and affinity values are given separately.

This assay in a line: suppression of miR-122 activity, Renilla luciferase sensor – cell-based, Huh7 psiCHECK-miR122, cherry-pick, dose response (AID 652053). As to conditions: Huh7 psiCHECK-miR122 Renilla luciferase reporter, 48 h; series mostly up to 35 µM. (In a reporter assay the amount or activity of a reporter protein is the signal.)
In the case of `CCOC(=O)N1CCN(c2ncnc3c2oc2nc(C(C)C)c4c(c23)CCC4)CC1`, the outcome was inactive.

On to `CC(=O)Nc1ccc2nc(CN3CCC(CO)(CCc4ccccc4)CC3)ccc2c1`, for which the result was inactive.

For the molecule `COc1ccc(N(Cc2ccccc2)S(=O)(=O)c2cccc(C(=O)NC3=NCCS3)c2)cc1`, the result was inactive.

In the case of `CCOC(=O)c1[nH]c(C)c(C(=O)Nc2ccccc2C)c1C`, the call was inactive.

As for `Cc1ccc(N2CC(C(=O)Nc3nccs3)CC2=O)cc1Cl` (stereo not drawn), the result was inactive.

On to `c1csc(CNc2ncnc3ccc(-c4ccc5c(c4)OCO5)cc23)c1`, for which the molecule was called inactive.

As for `CCC(=O)N(C)C[C@@H]1[C@@H](c2ccc(C3=CCCC3)cc2)[C@H](CO)N1C(=O)CC`, the molecule was classed as inactive.

Turning to `N#Cc1ccc(CSc2nnc(-c3cccnc3)o2)cc1`, the result was inactive.

Regarding `Cc1ccc(S(=O)(=O)NC(C)(C)CSc2nnc(Nc3ccccc3)s2)cc1`, the result was inactive.

On to `COCCOC(=O)c1c(C)oc2ccc(NS(=O)(=O)c3ccc(C)cc3)cc12`, for which the outcome was inactive.

In the case of `CCc1noc(C)c1C(=O)OCC(=O)c1ccc(NC(C)=O)cc1F`, the molecule was classed as inactive.

In the case of `COc1ccccc1N1CCN(C(=O)CSc2nnc(NC(=O)C3CCC3)s2)CC1`, the call was inactive.

In the case of `O=C(c1ccccc1F)N1C[C@H]2[C@@H](c3ccccc31)[C@@H](CO)N2CC1CCCCC1`, the molecule was called inactive.

`CCCNC(=O)N1C[C@H]2[C@@H](c3ccccc31)[C@@H](CO)N2Cc1ccc(F)cc1`: the result was inactive.

Turning to `COc1cc(OC)cc(C(=O)N[C@H](C(=O)Nc2nc3ccccc3[nH]2)C(C)C)c1`, the molecule was called inactive.

Consider `O=C1N=C(N2CCc3ccccc3C2)S/C1=C\c1cccc(O)c1`, for which the molecule was classed as inactive.

Regarding `COc1ccc(C(=O)Nc2ccccc2C(=O)N/N=C/c2ccccc2OC)cc1`, the call was inactive.

Take `Cc1ncc([N+](=O)[O-])n1CC(=O)Nc1ccc2c(c1)OCO2`: the outcome was inactive.

Consider `CCc1ccc(-c2cc(C(=O)NCc3ccccn3)c3ccccc3n2)cc1`, for which the molecule was classed as inactive.

On to `N/C(Cc1cccc2ccccc12)=N\OC(=O)c1ccc2c(c1)OCO2`, for which the outcome was inactive.

`CCOc1ccc(N2C(=O)c3cccnc3C2Nc2ccc(F)cc2)cc1` (stereo not drawn): the result was inactive.

Turning to `O=C(Nc1ccc2c(c1)OCCO2)C1CCN(S(=O)(=O)c2ccccc2)CC1`, the result was inactive.

On to `CCCC(=O)Nc1nc2ccc(NC(=O)c3c(F)c(F)c(OC)c(F)c3F)cc2s1`, for which the result was inactive.

For the molecule `O=C(NC(=S)NCc1ccc2c(c1)OCO2)c1ccccc1`, the result was inactive.

On to `Cc1ccc(S(=O)(=O)N(C)C[C@@H]2Oc3ccc(NC(=O)Nc4ccc5c(c4)OCO5)cc3CC(=O)N([C@@H](C)CO)C[C@@H]2C)cc1`, for which the molecule was called inactive.

On to `Cc1cc(C)cc(N(CC(=O)N2CCC(C)CC2)S(=O)(=O)c2ccccc2)c1`, for which the molecule was classed as inactive.

As to `CC1CCN(S(=O)(=O)N2CCC(C(=O)NCCc3ccccc3)CC2)CC1`, the result was inactive.

Regarding `Fc1ccc(CSc2nnc(-c3cccnc3)o2)cc1`, the outcome was inactive.

As to `CC(C)CC#Cc1ccc2c(c1)O[C@@H](CN(C)C(=O)C1CCC1)[C@@H](C)CN([C@H](C)CO)S2(=O)=O`, the molecule was classed as inactive.

Take `C[C@H](CO)N1C[C@H](C)[C@H](CN(C)C(=O)Nc2cccc3ccccc23)Oc2ccc(N(C)C)cc2CC1=O`: the molecule was called inactive.

As for `C[C@H](CO)N1C[C@H](C)[C@@H](CN(C)S(C)(=O)=O)Oc2cc(C#Cc3ccccc3)ccc2S1(=O)=O`, the result was inactive.

In the case of `COC(=O)CCCCCC(CCC(=O)OC)NC(C)=O` (stereo not drawn), the call was inactive.

For `COC(=O)C[C@H]1CC[C@@H]2[C@@H](COc3ccc(NS(=O)(=O)c4ccc(C)cc4)cc3C(=O)N2C)O1`, the outcome was inactive.

For `COC(=O)C[C@H]1CC[C@H]2[C@H](COc3ccc(NS(=O)(=O)c4ccc(C)cc4)cc3C(=O)N2C)O1`, the call was inactive.

As for `CC(C)NC(=O)COC(=O)c1ccc(NS(=O)(=O)c2ccc3c(c2)OCCO3)cc1`, the result was inactive.

In the case of `COC(=O)C[C@@H]1CC[C@H]2[C@H](COc3ccc(NS(=O)(=O)c4ccc(C)cc4)cc3C(=O)N2C)O1`, the molecule was called inactive.

As to `COC(=O)C[C@@H]1CC[C@@H]2[C@@H](COc3ccc(NS(=O)(=O)c4ccc(C)cc4)cc3C(=O)N2C)O1`, the molecule was called inactive.

Regarding `O=C(COC(=O)c1cccc(NS(=O)(=O)/C=C/c2ccccc2)c1)Nc1ccccc1OC(F)F`, the call was inactive.

Turning to `CN(C)S(=O)(=O)NC(c1ccccc1)c1ccccc1`, the outcome was inactive.

Turning to `Cc1noc(C)c1S(=O)(=O)N(C)C[C@@H]1Oc2c(NC(=O)C3CCCCC3)cccc2C(=O)N([C@H](C)CO)C[C@@H]1C`, the result was inactive.

For the molecule `C[C@H](CO)N1C[C@H](C)[C@@H](CN(C)S(=O)(=O)c2cccs2)Oc2c(NC(=O)C3CCOCC3)cccc2C1=O`, the molecule was called inactive.

As for `COCC(=O)N1[C@H](CO)[C@H](c2ccccc2)[C@@H]1CNC(=O)c1ccccn1`, the molecule was classed as inactive.

With `COCC(=O)NC[C@H]1N[C@H](CO)[C@@H]1c1ccc(C2=CCCCC2)cc1`, the call was inactive.

`O=C(COC(=O)c1c2c(nc3ccccc13)CCN(Cc1ccccc1)C2)Nc1c(F)cccc1F`: the outcome was inactive.

As to `O=C(O/N=C1\CCS(=O)(=O)c2sccc21)c1ccccc1`, the molecule was called inactive.

For `CCCCNC(=O)CN1C(=O)NC2(CCOc3ccccc32)C1=O` (stereo not drawn), the molecule was classed as inactive.

Turning to `CCC(=O)N1[C@H](CO)[C@@H]2c3ccccc3N(C(=O)c3ccccc3F)C[C@@H]21`, the result was inactive.

Consider `O=C(Nc1ccccc1F)N1C[C@@H]2[C@H](c3ccccc31)[C@@H](CO)N2C(=O)C1CCCC1`, for which the molecule was classed as inactive.

For `O=C(NC[C@@H]1[C@H](c2ccccc2)[C@@H](CO)N1C(=O)C1CC1)NC1CCCC1`, the call was inactive.

With `O=C(c1ccccc1F)N1C[C@H]2[C@@H](c3ccccc31)[C@@H](CO)N2C(=O)C1CCCC1`, the molecule was classed as inactive.

On to `O=C1CCCS(=O)(=O)c2ccccc21`, for which the call was inactive.

Regarding `Cc1ccc2nc(C)c(C)nc2c1N`, the result was inactive.

Consider `CNC(=O)[C@@]1(C)C=C[C@@H](Cc2ccccc2)N1C(=O)OC`, for which the result was inactive.

`O=C(Cc1cccs1)Nc1ccc(S(=O)(=O)N2CCCCC2)cc1`: the call was inactive.

Take `Cc1ccc(S(=O)(=O)Nc2ccc3c(c2)CC(=O)N([C@H](C)CO)C[C@@H](C)[C@@H](CN(C)Cc2ccc(C(=O)Nc4ccccc4N)cc2)O3)cc1`: the result was inactive.

As for `Cc1ccc(S(=O)(=O)Nc2ccc3c(c2)CC(=O)N([C@@H](C)CO)C[C@H](C)[C@@H](CN(C)Cc2ccc(C(=O)Nc4ccccc4N)cc2)O3)cc1`, the outcome was inactive.

Regarding `Cc1ccc(S(=O)(=O)Nc2ccc3c(c2)CC(=O)N([C@@H](C)CO)C[C@@H](C)[C@@H](CN(C)Cc2ccc(C(=O)Nc4ccccc4N)cc2)O3)cc1`, the molecule was called inactive.

`Cc1ccc(S(=O)(=O)Nc2ccc3c(c2)CC(=O)N([C@H](C)CO)C[C@H](C)[C@@H](CN(C)Cc2ccc(C(=O)Nc4ccccc4N)cc2)O3)cc1`: the call was inactive.
